Common to all, as to parameters: scale not given: direction of the effect not stated beside the values
The target of assay [1] is Protein translocase subunit SecA (Escherichia coli (strain K12)) (UniProt P10408). Put plainly: Assay to Identify E. coli SecA ATPase Inhibitors. It is filed as functional. The conditions noted are these: 30 µM.
The target of assay [2] is T1, Ubiquitin-activating enzyme e1, putative (Leishmania donovani (strain BPK282A1)) (UniProt E9BSI1).
T1 sequence (whole entry): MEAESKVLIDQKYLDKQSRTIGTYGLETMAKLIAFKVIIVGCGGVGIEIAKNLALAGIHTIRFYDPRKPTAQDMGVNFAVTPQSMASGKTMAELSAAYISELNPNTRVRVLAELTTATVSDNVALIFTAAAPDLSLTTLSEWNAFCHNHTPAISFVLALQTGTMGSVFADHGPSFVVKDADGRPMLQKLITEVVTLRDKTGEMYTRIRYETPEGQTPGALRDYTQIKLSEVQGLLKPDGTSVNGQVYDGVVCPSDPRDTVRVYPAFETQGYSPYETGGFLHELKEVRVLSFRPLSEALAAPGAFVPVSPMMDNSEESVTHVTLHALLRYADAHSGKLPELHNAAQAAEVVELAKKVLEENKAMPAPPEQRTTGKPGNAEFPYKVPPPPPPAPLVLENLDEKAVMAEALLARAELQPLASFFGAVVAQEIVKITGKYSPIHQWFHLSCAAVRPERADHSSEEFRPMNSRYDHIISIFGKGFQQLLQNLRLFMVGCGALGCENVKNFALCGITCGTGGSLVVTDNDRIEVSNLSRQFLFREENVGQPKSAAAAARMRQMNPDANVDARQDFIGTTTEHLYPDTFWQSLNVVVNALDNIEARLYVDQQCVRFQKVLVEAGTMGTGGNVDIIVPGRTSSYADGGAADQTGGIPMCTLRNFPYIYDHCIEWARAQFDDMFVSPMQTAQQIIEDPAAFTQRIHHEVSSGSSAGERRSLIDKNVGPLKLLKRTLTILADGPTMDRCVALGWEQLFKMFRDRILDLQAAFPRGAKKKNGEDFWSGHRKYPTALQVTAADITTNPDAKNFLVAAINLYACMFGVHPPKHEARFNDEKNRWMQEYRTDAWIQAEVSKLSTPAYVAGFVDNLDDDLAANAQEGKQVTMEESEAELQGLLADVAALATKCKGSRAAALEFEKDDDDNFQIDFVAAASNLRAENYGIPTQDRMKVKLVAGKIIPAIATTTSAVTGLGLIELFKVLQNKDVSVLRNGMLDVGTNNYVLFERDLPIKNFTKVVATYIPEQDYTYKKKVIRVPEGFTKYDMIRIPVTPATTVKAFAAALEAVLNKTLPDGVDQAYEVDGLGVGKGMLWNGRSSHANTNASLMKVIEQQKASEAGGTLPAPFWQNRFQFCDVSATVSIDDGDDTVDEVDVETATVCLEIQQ
Put plainly: Leishmania donovani Ubiquitin Activating Enzyme (LdE1). The conditions noted are these: 30 µM. It is filed as functional.

Assay [3] concerns the target AMP-activated protein kinase, AMPK (Homo sapiens) (UniProt P54646+O43741+P54619+Q9UGJ0+Q9Y478+Q13131+Q9UGI9). Nature of the assay: AMP-dependent Kinase enzyme assay. An in vitro enzyme assay that detects ADP turnover that is directly proportional to AMPK activity. This uses naive AMPK that is activated during the assay with MK-8722. It is filed as functional. The conditions noted are these: 30 µM.

Assay [4] deals with Sialic acid-binding Ig-like lectin 9 (Homo sapiens) (UniProt Q9Y336). Nature of the assay: Hs-Siglec9 ALPHAscreen SOP 20170721. The conditions noted are these: 10 µM.
Chain of Sialic acid-binding Ig-like lectin 9 (Homo sapiens) (Q9Y336 whole entry): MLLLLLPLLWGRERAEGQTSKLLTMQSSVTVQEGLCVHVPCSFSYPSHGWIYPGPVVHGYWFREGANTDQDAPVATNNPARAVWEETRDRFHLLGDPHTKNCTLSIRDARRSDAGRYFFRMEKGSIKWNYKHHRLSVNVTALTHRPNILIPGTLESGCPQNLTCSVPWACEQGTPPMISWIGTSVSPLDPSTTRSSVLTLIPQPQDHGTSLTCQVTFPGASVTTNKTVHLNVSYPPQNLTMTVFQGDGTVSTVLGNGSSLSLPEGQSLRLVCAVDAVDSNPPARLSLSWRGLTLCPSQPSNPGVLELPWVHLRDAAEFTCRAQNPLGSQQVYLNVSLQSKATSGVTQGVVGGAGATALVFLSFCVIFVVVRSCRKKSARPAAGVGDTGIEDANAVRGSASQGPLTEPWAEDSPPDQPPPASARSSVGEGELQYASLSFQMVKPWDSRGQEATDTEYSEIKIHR
A further assay deals with Trypanosoma cruzi. Put plainly: Trypanosoma cruzi phosphomannomutase and mannose-1-phosphate guanylyltransferase assay. The conditions noted are these: 10 µM. It is filed as functional.
Assay [5] concerns the target T2, Arginase-2, mitochondrial (Homo sapiens) (UniProt P78540).
T2 sequence (whole entry): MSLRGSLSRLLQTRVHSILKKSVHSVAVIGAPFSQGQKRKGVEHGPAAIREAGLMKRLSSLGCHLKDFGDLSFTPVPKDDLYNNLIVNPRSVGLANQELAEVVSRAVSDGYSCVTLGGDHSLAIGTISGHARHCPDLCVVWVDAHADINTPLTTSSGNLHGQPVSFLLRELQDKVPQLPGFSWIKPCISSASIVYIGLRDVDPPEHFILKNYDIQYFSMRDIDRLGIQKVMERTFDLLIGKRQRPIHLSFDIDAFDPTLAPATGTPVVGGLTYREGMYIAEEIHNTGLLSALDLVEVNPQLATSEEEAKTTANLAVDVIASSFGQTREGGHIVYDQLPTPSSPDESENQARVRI
Put plainly: in vitro enzyme assay to detect the production of urea directly proportional to the activity of Arginase II. Further: in the data most compounds retested in dose-response had high values. It is filed as functional. The conditions noted are these: 33.3 µM.

For assay [6], the target named is T3, Proteasome subunit beta (Trypanosoma cruzi) (UniProt O96673).
T3 sequence (whole entry): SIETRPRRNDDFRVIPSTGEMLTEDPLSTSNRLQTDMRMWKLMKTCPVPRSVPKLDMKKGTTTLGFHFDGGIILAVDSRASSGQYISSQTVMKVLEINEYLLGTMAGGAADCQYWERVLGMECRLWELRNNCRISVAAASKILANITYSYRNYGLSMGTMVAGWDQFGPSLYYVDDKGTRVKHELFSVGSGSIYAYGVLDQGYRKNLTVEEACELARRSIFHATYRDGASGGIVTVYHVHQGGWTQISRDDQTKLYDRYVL
Put plainly: Trypanosoma cruzi proteasome chymotrypsin-like activity (TcProtChymo) assay. Further: in the data most compounds retested in dose-response had high values. It is filed as functional. The conditions noted are these: 9.37 µM.

Another assay is filed under the species Homo sapiens. Nature of the assay: To identify inhibition of the IFN signalling (Jak-Stat) pathway via expression of an eGFP reporter gene under the control of an IFN-stimulated response element (ISRE) containing MxA promoter. It is filed as functional. The conditions noted are these: 30 µM.
Assay [7] addresses T4, Tyrosyl-tRNA synthetase, putative (Trypanosoma cruzi (strain CL Brener)) (UniProt Q4DSP6).
T4 sequence (whole entry): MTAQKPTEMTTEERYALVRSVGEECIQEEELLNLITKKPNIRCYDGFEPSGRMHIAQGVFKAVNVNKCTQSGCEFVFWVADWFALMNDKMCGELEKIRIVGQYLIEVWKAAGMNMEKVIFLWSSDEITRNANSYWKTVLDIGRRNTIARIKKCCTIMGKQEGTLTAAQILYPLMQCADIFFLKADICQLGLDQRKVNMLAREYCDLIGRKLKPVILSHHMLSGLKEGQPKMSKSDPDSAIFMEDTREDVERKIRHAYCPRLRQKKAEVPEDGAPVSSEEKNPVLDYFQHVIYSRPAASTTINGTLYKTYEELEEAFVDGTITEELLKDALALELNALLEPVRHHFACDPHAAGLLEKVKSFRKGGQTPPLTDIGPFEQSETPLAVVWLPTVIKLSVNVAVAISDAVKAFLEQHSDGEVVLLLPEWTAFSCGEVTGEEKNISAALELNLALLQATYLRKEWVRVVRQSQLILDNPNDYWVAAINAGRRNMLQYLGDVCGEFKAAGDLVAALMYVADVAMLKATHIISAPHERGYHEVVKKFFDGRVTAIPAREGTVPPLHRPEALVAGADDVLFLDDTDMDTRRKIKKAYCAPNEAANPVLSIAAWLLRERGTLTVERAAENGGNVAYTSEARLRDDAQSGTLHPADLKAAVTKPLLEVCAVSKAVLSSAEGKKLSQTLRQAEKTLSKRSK
Put plainly: Trypanosoma cruzi tyrosyl tRNA synthetase (TcYRS) _High Tyrosine SOP. Further: in the data most compounds retested in dose-response had high values. It is filed as functional. The conditions noted are these: 30 µM.

The target in assay [8] is T4, Tyrosyl-tRNA synthetase, putative (Trypanosoma cruzi (strain CL Brener)). Put plainly: Trypanosoma cruzi tyrosyl tRNA synthetase (TcYRS) SOP. It is filed as functional. The conditions noted are these: 30 µM.
Assay [9] concerns the target Chromo domain-containing protein 1 (Saccharomyces cerevisiae (strain ATCC 204508 / S288c) (Baker's yeast)) (UniProt P32657). Nature of the assay: ScCHD-1 Enzyme Inhibition Assay. Further: in the data most compounds retested in dose-response had high values. It is filed as functional. The conditions noted are these: 30 µM.

For some of these results: Potency and affinity values are given separately.

Chain of Protein translocase subunit SecA (Escherichia coli (strain K12)) (P10408 whole entry): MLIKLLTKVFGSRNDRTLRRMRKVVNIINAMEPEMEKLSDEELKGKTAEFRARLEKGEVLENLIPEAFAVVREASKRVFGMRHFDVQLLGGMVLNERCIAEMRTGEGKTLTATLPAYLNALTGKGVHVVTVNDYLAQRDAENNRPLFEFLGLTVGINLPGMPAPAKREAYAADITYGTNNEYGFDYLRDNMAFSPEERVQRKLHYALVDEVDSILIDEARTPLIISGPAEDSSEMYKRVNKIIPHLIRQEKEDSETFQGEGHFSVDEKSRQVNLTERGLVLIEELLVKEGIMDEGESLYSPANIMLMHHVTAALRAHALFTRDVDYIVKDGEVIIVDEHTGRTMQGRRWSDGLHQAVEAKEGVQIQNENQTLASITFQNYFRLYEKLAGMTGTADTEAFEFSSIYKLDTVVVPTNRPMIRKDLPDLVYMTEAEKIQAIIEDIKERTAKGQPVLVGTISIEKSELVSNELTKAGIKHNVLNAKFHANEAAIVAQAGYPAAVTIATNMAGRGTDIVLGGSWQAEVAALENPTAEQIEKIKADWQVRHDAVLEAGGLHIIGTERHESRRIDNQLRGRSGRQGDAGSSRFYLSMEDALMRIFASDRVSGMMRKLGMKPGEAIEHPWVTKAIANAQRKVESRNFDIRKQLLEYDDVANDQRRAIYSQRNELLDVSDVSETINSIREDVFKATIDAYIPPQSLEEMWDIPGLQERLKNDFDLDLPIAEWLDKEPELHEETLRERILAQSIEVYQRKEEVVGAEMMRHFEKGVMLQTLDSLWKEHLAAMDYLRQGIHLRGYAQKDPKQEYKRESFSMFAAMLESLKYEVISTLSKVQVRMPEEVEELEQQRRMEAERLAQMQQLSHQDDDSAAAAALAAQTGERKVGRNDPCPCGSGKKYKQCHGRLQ
Chain of Chromo domain-containing protein 1 (Saccharomyces cerevisiae (strain ATCC 204508 / S288c) (Baker's yeast)) (P32657 whole entry, the tested form may be a part): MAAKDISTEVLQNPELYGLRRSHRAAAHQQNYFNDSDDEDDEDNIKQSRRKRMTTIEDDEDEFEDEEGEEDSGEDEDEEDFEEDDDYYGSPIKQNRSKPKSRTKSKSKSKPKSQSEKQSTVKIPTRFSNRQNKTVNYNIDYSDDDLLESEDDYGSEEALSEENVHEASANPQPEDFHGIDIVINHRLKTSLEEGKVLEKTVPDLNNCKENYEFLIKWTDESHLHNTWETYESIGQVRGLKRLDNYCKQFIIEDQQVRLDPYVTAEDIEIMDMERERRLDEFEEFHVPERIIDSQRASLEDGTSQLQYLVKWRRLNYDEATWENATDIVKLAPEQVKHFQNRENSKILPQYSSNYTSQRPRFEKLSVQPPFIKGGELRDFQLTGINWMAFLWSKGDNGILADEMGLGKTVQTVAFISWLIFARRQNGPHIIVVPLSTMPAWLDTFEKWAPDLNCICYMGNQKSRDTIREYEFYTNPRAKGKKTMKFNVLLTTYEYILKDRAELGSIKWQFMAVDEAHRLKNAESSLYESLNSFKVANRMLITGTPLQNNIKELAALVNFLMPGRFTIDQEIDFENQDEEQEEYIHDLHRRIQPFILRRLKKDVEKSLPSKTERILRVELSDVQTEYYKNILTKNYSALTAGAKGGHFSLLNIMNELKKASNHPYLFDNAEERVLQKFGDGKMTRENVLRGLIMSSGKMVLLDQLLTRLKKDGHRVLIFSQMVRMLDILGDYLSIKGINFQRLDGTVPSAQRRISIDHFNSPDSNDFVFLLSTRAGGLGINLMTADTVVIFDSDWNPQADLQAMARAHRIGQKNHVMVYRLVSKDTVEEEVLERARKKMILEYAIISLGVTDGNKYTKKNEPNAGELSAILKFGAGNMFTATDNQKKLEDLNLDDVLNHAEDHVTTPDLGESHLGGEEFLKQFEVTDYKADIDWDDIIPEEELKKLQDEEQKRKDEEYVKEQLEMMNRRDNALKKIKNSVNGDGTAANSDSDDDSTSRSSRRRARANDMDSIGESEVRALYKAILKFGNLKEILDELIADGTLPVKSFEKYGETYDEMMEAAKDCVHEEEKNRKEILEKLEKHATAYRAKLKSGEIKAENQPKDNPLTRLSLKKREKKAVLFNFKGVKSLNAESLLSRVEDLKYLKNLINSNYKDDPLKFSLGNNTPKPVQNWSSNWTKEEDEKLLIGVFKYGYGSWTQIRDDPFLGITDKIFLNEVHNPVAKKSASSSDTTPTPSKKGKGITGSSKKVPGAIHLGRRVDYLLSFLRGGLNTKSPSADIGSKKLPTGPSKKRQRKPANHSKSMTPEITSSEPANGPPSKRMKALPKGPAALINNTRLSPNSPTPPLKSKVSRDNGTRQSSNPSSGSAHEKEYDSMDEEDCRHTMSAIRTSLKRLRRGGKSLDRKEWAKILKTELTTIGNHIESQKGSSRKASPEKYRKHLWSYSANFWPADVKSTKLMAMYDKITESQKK

On to `COCCN1C[C@@H](C)[C@@]2(COCCN(C(=O)c3cnc(C)cn3)C2)C1`, for which the Percent Effect in assay [1] is 0.144%; in assay [2] it was 10.7%; in assay [3], 6.23%; in assay [4], 3.86%; in the assay on Trypanosoma cruzi, -3.28%; in assay [5] it was -21.3%. The Percent Effect in [6] is 12.7%; in the assay filed under Homo sapiens it was -11.1%; in [7], -5.21%; in [8], 12.5%; in assay [9] it was -6.61%.
In the case of `CC(C)CNC(=O)c1c(-n2cnnn2)sc2c1CCC2`, the Percent Effect was -4.85% in assay [1]; 13.2% in assay [2]; 3.3% in assay [3]; 0.76% in assay [4]; 0.0974% with Trypanosoma cruzi; 0% in [5]. Besides, the Percent Effect in [6] is 10.4%; in the assay filed under Homo sapiens, -15.7%; in [7], 2.13%; in assay [8] it was 15.6%; in [9], -4.29%.
As for `Cc1cnn(C2CCCN(C(=O)c3ccnc(-n4ccnc4)c3)C2)c1` (stereo unspecified), the Percent Effect is -2.31% in [1]; 8.86% in [2]; 2.83% in [3]; 0.259% in assay [4]; -0.513% in the assay with Trypanosoma cruzi; 3.66% in assay [5]. Also, the Percent Effect in assay [6] was 8.23%; in the assay listed under Homo sapiens it was 0.141%; in assay [7], 4.17%; in assay [8], 17.7%; in assay [9], -27.2%.
Consider `Cn1cccc1C(=O)N1CCc2ncc(Cn3cccn3)n2CC1`, for which the Percent Effect in assay [1] was -5.21%; in assay [2], 10.7%; in assay [3], -0.846%; in assay [4], -1.04%; in the assay on Trypanosoma cruzi, 2.32%; in [5], -43.2%. Further, the Percent Effect in [6] is 0.513%; in the assay listed under Homo sapiens, -2.01%; in assay [7] it was 2.08%; in assay [8], 2.5%; in [9] it was -3.31%.
As for `COc1ccc(C(C)N2CCN(Cc3nccn3C)CC2)cc1Cl` (stereo unspecified), the Percent Effect in assay [1] was -3.06%; in [2], 2.6%; in [3], -0.681%; in assay [4], 9.44%; in the assay with Trypanosoma cruzi it was -1.87%; in assay [5] it was 0.712%. Also, the Percent Effect in [6] is 11.3%; in the assay listed under Homo sapiens, 9.04%; in [7] it was 2.91%; in [8], 0%; in assay [9], -0.322%.
For `Cc1ccc(C(=O)N2CCN(S(C)(=O)=O)CC2)cc1N1CCNC1=O`, the Percent Effect in [1] is -5.92%; in [2], 8%; in [3], 3.73%; in assay [4], 15.8%; with Trypanosoma cruzi, 2.24%; in assay [5] it was 5.73%. The Percent Effect is 15.5% in assay [6]; 16.6% in the assay filed under Homo sapiens; 6.01% in [7]; 11.1% in [8]; -6.07% in assay [9].
With `Cc1cc(NC(=O)NCC(O)c2ccc(Cl)cc2Cl)n(C)n1` (stereo unspecified), the Percent Effect in assay [1] was -2.82%; in [2], -2.63%; in [3], 1.15%; in assay [4], 8.57%; in the assay with Trypanosoma cruzi it was 0.376%; in assay [5] it was -0.383%. Also, the Percent Effect in assay [6] was -2.17%; in the assay filed under Homo sapiens it was -20.8%; in assay [7] it was -0.49%; in [8], -75.6%; in assay [9], -5.69%.
Consider `c1cn(Cc2nnc(C3CCN(C4CCOCC4)CC3)n2C2CC2)cn1`, for which the Percent Effect was -3.73% in assay [1]; 2.67% in assay [2]; -3.77% in assay [3]; -0.983% in assay [4]; -3.21% in the assay with Trypanosoma cruzi; 0% in assay [5]. The Percent Effect was 26.7% in assay [6]; 21.6% in the assay listed under Homo sapiens; 2.73% in assay [7]; 3.7% in assay [8]; -5.45% in assay [9].
On to `CN1CCN(c2ncc3c(=O)n(-c4cccc(F)c4)c(=O)[nH]c3n2)CC1`, for which the Percent Effect in [1] was 0.451%; in assay [2] it was 13.2%; in assay [3], 0.333%; in assay [4] it was -0.649%; in the assay with Trypanosoma cruzi, -1.27%; in [5], 7.1%. The Percent Effect in assay [6] was 18.9%; in the assay filed under Homo sapiens, -9.16%; in assay [7], 4.25%; in assay [8], 10.4%; in assay [9], 92.2%.
With `Cn1cnnc1C1CCCN(C(=O)c2ccccc2Cl)C1` (stereo unspecified), the Percent Effect in assay [1] is -3.26%; in assay [2], 18.2%; in [3] it was -0.796%; in [4] it was -3.37%; with Trypanosoma cruzi, 1.67%; in assay [5] it was 0.632%. Moreover, the Percent Effect in [6] was 5.74%; in the assay listed under Homo sapiens, 6.09%; in assay [7], 11.4%; in assay [8], 25.9%; in assay [9], -17.8%.
With `CC(=O)N1CC(=O)N(c2cnn(C)c2)CC12CCN(CC1CC1)C2` (stereo unspecified), the Percent Effect was -2.91% in assay [1]; 0% in assay [2]; 1.91% in assay [3]; 0.306% in assay [4]; -3.52% in the assay on Trypanosoma cruzi; 1.67% in assay [5]. Besides, the Percent Effect in [6] was 0.423%; in the assay filed under Homo sapiens, -7.14%; in assay [7] it was 4.95%; in assay [8], 1.22%; in assay [9], -0.193%.

The values above are taken from ChEMBL document CHEMBL3988442, “University of Dundee, Small-Polar-MMV Screening Library” (2021).
